Screening results deposited in PubChem by Broad Institute.
FGF22 binding – binders of recombinant human FGF22 by thermal shift | Q9HCT0 | SYPRO orange fluorescence; percent of sucrose octasulfate shift, DMSO zero | activity (Tm shift, normalised), % at 9.99 µM | hit rate 1.5% among 340,000;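 active = mean Tm shift, scaled 0 neutral to 100 positive control, at about 1.3% or above, every replicate too, limit read from the data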
Target sequence (Q9HCT0 whole entry, looked up): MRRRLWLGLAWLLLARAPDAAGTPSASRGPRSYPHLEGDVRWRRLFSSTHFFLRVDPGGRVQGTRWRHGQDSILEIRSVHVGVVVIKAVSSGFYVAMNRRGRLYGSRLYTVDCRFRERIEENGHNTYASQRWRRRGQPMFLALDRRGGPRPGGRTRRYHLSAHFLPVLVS
PvdQ inh – blocks Pseudomonas aeruginosa PvdQ acylase activity; purified PvdQ acylase, fluorescence plate reader; inhibition, % at 10 µM; hit rate 0.063% among 340,000; in the data active = inhibition above about 30%, passing the limit was not always enough
SIRT5 inh – blocks human SIRT5 desuccinylation of peptide | AID 652115 | Purified SirT5, succinyl-peptide AMC, trypsin-coupled fluorescence | Q9NXA8 | hit rate 1.1% among 330,000 | inhibition, % at 15 µM; in the data active = inhibition above about 15%
Target sequence (Q9NXA8 whole entry, looked up): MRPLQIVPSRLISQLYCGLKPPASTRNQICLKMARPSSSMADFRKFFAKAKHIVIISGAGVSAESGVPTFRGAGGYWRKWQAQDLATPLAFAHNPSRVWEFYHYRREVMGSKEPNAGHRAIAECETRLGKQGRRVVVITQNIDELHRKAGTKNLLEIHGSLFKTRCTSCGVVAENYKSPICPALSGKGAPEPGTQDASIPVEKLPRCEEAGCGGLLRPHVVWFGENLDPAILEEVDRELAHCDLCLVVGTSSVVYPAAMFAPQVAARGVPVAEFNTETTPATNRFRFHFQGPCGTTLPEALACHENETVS
dFosB act – mouse delta FosB homodimer activation | purified delta FosB, TAMRA-CDK5 oligo fluorescence polarization; percent of positive-control signal above neutral wells | activation, % at 25 µM | hit rate 0.99% among 340,000 | AID 493131;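 active = mean activation above about 17%, with every replicate also reaching it, limit read from the data, passing the limit was not always enough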
CDK5 inh – inhibitors of human CDK5/p35 kinase. hit rate 0.01% among 330,000. Q00535+Q15078. Recombinant CDK5/p35, ADP-Glo luminescence, 60 min. AID 488839. inhibition, % at 10 µM;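 active = highest replicate inhibition of at least 50% and at least 75% of replicates reaching 50%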
PglD DTNB – blocks C. jejuni PglD acetyltransferase activity; AID 602405; inhibition, % at 12.5 µM; hit rate 0.098% among 360,000; purified PglD enzyme, DTNB colorimetric CoA detection; in the data active = inhibition above about 16%, passing the limit was not always enough
Large screens that a line does not name were inactive; ! = not active in a repeat. An excerpt weighted towards active compounds, which were near 2.8% of everything screened.

N#C[C@@H]1[C@H](c2ccccc2-c2ccccc2)[C@@H](CO)N1c1ncc(-c2ccccc2)s1	none (no result: PvdQ inh, dFosB act, CDK5 inh, PglD DTNB)
COc1ccccc1-c1cc(C(F)(F)F)nc(S(=O)(=O)CCCC(=O)NCc2ccc(F)cc2)n1	FGF22 binding 1.4 (no result: PglD DTNB)
CCCN1C[C@@H](C)[C@@H](OC)CN(C)C(=O)c2ccc(NC(=O)c3cccc(OC)c3)cc2OC[C@@H]1C	none (no result: PvdQ inh, dFosB act, CDK5 inh)
CC(C)(C)C(=O)Nc1cc(S(=O)(=O)Nc2ccc(Cl)cc2)ccc1Cl	none (no result: CDK5 inh)
O=C(NCCN1CCOCC1)C1CCC(CNS(=O)(=O)c2ccc(Cl)cc2)CC1 (configuration not stated)	SIRT5 inh 24
CC(=O)Nc1ccc(S(=O)(=O)N2CCCC2C(=O)Nc2ccc3c(c2)OCCO3)cc1 (configuration not stated)	FGF22 binding 44
CCOc1ccc(CCNC(=O)c2nnn(CC(=O)Nc3ccc(OC)cc3)c2N)cc1OCC	none
CC(Sc1ccsc1[N+](=O)[O-])C(=O)N1CCN(c2ccccn2)CC1 (configuration not stated)	FGF22 binding 44
CN(CC(=O)O)Cc1oc(CO)cc(=O)c1O	FGF22 binding 43.6 (no result: SIRT5 inh, PglD DTNB)
Cc1ccc(S(=O)(=O)N2CCN(C(=O)COC(=O)COc3ccc(Cl)cc3)CC2)c(C)c1	dFosB act 208
COc1cccc(N=C(N)N=C(N)N)c1	none
CC1(C)CC(NC(=O)COc2ccccc2Cl)CC(C)(C)N1	FGF22 binding 44
CN(C)CCCNc1c2c(nc3ccccc13)CCC2	dFosB act 20
C[C@H]1CN([C@@H](C)CO)S(=O)(=O)c2ccc(-c3cccc(C(=O)N(C)C)c3)cc2O[C@@H]1CN(C)Cc1ccc2c(c1)OCO2	SIRT5 inh 15 (no result: PvdQ inh, dFosB act, CDK5 inh)
c1cnc2ccc(-c3ccc4ncccc4c3)cc2c1	PvdQ inh 47
C[C@H](CO)N1C[C@H](C)[C@H](CN(C)Cc2ccccc2)Oc2ccc(NC(=O)Nc3ccccc3)cc2C1=O	none (no result: PvdQ inh, dFosB act, CDK5 inh)
COc1ccccc1-c1cccc([C@@H]2C[C@H]3[C@H](CON3C)CN2C(=O)CCc2ccccc2)c1	SIRT5 inh 16.8
O=C(CCCCN1CCCCC1)c1ccccc1	none
COc1ccc(-[n+]2c(C)cc(/C=C3\Sc4ccccc4N3C)cc2C)cc1	SIRT5 inh 25.8, dFosB act 28.6 (no result: PglD DTNB)
Oc1ccc(Cl)cc1Nc1nc(NCC2CCCO2)c2ccccc2n1 (configuration not stated)	dFosB act 44.1 (no result: SIRT5 inh)
COc1ccc(-c2ccc3c(c2)[C@H]2[C@H](CCN2C(=O)Cc2cccnc2)[C@H](CO)N3C)cc1	none (no result: PvdQ inh, dFosB act, CDK5 inh)
CC1CCN(S(=O)(=O)c2cn(CC(=O)Nc3cccc(C#N)c3)cn2)CC1	none
COc1cc(OC)c(OC)cc1/C=C/c1cc(C(F)(F)F)[nH]c(=O)n1	FGF22 binding 43.0
Cc1ccc(S(=O)(=O)Nc2ccc3c(c2)CC(=O)N([C@H](C)CO)C[C@H](C)[C@@H](CN(C)C(=O)Nc2c(C)noc2C)O3)cc1	none (no result: PvdQ inh, dFosB act, CDK5 inh)
COc1cccc(C(=O)Nc2ccc(C(F)(F)F)n(C)c2=O)c1	SIRT5 inh 20
NS(=O)(=O)c1ccc(CCNC(=O)c2ccc(Br)s2)cc1	FGF22 binding 43.2 (no result: PglD DTNB)
O=[N+]([O-])CC(c1ccccc1)c1c[nH]c2ccccc12 (configuration not stated)	none (no result: PvdQ inh, dFosB act, CDK5 inh)
COc1cccc(NC(=S)Nc2cc(C(=O)O)ccc2N2CC3CC(C2)c2cccc(=O)n2C3)c1 (configuration not stated)	FGF22 binding 3.3 (no result: PglD DTNB)
CCCCCCCCN1C(=O)[C@H](CC(=O)NCC2CCCCC2)C[C@@]2(C(=O)OCC)CCC=C12	SIRT5 inh 22 (no result: PvdQ inh, dFosB act, CDK5 inh, PglD DTNB)
CN(C)CCCNC(=O)C[C@H]1CC[C@H]2[C@@H](COC[C@H](O)CN2S(=O)(=O)c2ccc(F)cc2)O1	SIRT5 inh 21.8 (no result: PvdQ inh, dFosB act, CDK5 inh)
CN1C(=O)c2cc(NC(=O)c3cccs3)ccc2OC[C@@H]2O[C@H](CC(=O)NCCN3CCCCC3)CC[C@H]21	none (no result: PvdQ inh, dFosB act, CDK5 inh)
COc1cc(/C=C/C(=O)O)ccc1OCc1ccc([N+](=O)[O-])cc1	FGF22 binding 42.9 (no result: PglD DTNB)
COCCN(C(=S)Nc1cccc(C)c1C)C(C)c1ccco1 (configuration not stated)	none (no result: PglD DTNB)
COc1ccc(S(=O)(=O)Nc2ccc3c(c2)C(=O)N([C@H](C)CO)C[C@@H](C)[C@@H](CN(C)C)OCCCC[C@@H](C)O3)cc1	none (no result: PvdQ inh, dFosB act, CDK5 inh)
CCOC(=O)N/N=C/c1c(F)c(F)c(F)c(F)c1F	FGF22 binding 44 (no result: PglD DTNB)
CC(=O)c1ccc(C(=O)N2CCCC(CNC(=O)c3ccccc3Cl)C2)cc1 (configuration not stated)	none
O=C(N/N=C/c1ccccc1)c1cc(-c2ccc3c(c2)OCO3)n[nH]1	none
C[C@@H]1CCCCO[C@@H](CN(C)S(=O)(=O)c2ccc(F)cc2)[C@H](C)CN([C@H](C)CO)C(=O)c2cc(NS(=O)(=O)c3ccc(Cl)cc3)ccc2O1	SIRT5 inh 16.5 (no result: FGF22 binding, PvdQ inh, dFosB act, CDK5 inh)
C=CC[C@@H](CC(=O)OC(C)(C)C)C(=O)OC[C@@H]1CCCN1C(=O)[C@@H](CC=C)CC(=O)N[C@@H](CO)Cc1ccccc1	SIRT5 inh 25
Cc1ccc(-c2ccc(=O)n(CC(=O)Nc3ccc4c(c3)OCCO4)n2)cc1	SIRT5 inh 20 (no result: PglD DTNB)
CCCc1c(C(=O)OCC)[nH]c2c1C(=O)CCC2	SIRT5 inh 29.2
O=C(CCN1C(=O)C2C3C=CC(C3)C2C1=O)N1CCCCC1 (configuration not stated)	FGF22 binding 43.2 (no result: PglD DTNB)
O=c1ccc(-c2nc3cc(Cl)ccc3n2Cc2ccccc2)c[nH]1	none (no result: FGF22 binding, PglD DTNB)
COc1ccccc1-c1cc(C(F)(F)F)nc(S(=O)(=O)CCCC(=O)NC(C)C)n1	none (no result: FGF22 binding, SIRT5 inh)
CCOc1ccc(NC(=O)C2CCCN(S(=O)(=O)c3ccc4[nH]c(=O)ccc4c3)C2)cc1 (configuration not stated)	none
